Data from PubChem BioAssay (EPA / NIEHS).
Activity calls are given as the source filed them. The calls were made as follows: active = hit-call score of the fitted dose curve at least 0.9, where 1 is the maximum; inactive = score below 0.9.

Assays:
[1] = ATG_CRE_CIS: Attagene CIS-FACTORIAL HepG2 Assay for human cAMP Responsive Element (CRE) binding protein 3 (AID 2282926); conditions: HepG2 CRE cis-reporter, Attagene multiplexed mRNA; actives raise or lower the signal
Procedure, shortened: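 Endogenous transcription factor activity read via CRE-regulated reporter transcripts in transfected HepG2 cells. After 24 h exposure, RNA was reverse-transcribed, amplified, fluorescently labelled and sized by capillary electrophoresis; gain or loss fitted against DMSO.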

[2] = target: CCAAT/enhancer-binding protein beta (Homo sapiens) (UniProt P17676); test: ATG_C_EBP_CIS: Attagene CIS-FACTORIAL HepG2 Assay for human CCAAT/Enhancer Binding Protein (C/EBP) beta (AID 2282927); conditions: HepG2 Attagene cis-factorial transcription factor reporter; actives raise or lower the signal
Procedure, shortened: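 Chemical-treated HepG2 cells (24 h) bearing cis-regulated reporter constructs were processed for total RNA, then reverse transcription, PCR amplification, fluorescent primer extension and fragment analysis; gain- and loss-of-signal were fitted against DMSO.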

[3] = ATG_CMV_CIS: Attagene CIS-FACTORIAL HepG2 Assay for human CMV (Internal Marker) (AID 2282928); conditions: HepG2 CMV promoter reporter, transcription factor profiling; actives raise or lower the signal;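 also: endpoint acts as a background internal control marker rather than a target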
Procedure, shortened: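 24 h chemical treatment, HepG2 with transient multi-reporter transfection; RNA → oligo(dT) RT → PCR → 6-FAM extension → HpaI digest → CE fluorescence. Bidirectional fit, DMSO negative control.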

[4] = ATG_DR4_LXR_CIS: Attagene CIS-FACTORIAL HepG2 Assay for human Liver X Receptor (LXR), DR4 submotif (AID 2282929); conditions: HepG2 Attagene DR4 cis-reporter, mRNA transcription; actives raise or lower the signal
Procedure, shortened: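 Readout: reporter transcript fluorescence after RT-PCR and capillary electrophoresis, fitted bidirectionally against DMSO controls. Human HepG2 liver cells carried transiently transfected multiplexed reporter constructs; endogenous transcription factor activity measured 24 h post-dosing.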

[5] = target: Aryl hydrocarbon receptor (Homo sapiens) (UniProt P35869); test: ATG_Ahr_CIS: Attagene CIS-FACTORIAL HepG2 Assay for human Aryl Hydrocarbon Receptor (Ahr) (AID 2282930); conditions: HepG2 AhR cis-factorial reporter transcription; actives raise or lower the signal
Procedure, shortened: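 Following 24 h of chemical dosing, transfected HepG2 liver cells with cis-driven reporter units were lysed for RNA; reporter mRNA was quantified via RT-PCR and capillary electrophoresis, and responses fitted bidirectionally from DMSO.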

[6] = ATG_AP_2_CIS: Attagene CIS-FACTORIAL HepG2 Assay for human Activator Protein 2 (AP-2) (AID 2282932); conditions: HepG2 AP-2 cis-reporter, Attagene transcription factor profiling; actives raise or lower the signal
Procedure, shortened: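 Assay in transfected HepG2 with promoter-regulated reporters, 24 h incubation after dosing. Signal is reporter mRNA fluorescence (RT-PCR, capillary electrophoresis), analysed for both increases and decreases relative to DMSO controls.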

[7] = ATG_BRE_CIS: Attagene CIS-FACTORIAL HepG2 Assay for human Bone Morphogenetic Protein (BMP) Response Element (BRE) (AID 2282933); conditions: HepG2 BMP response element reporter, Attagene transcription factor profiling; actives raise or lower the signal
Procedure, shortened: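 Endogenous transcription factor activity at a BMP response element was monitored in transfected HepG2 cells 24 h after dosing. Fluorescent RT-PCR products were resolved by capillary electrophoresis, and activity was fitted in both directions versus DMSO.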

[8] = target: Transcription factor E2F1 (Homo sapiens) (UniProt Q01094); test: ATG_E2F_CIS: Attagene CIS-FACTORIAL HepG2 Assay for human E2F Transcription Factor 1 (AID 2282935); conditions: HepG2 Attagene cis-reporter, E2F reporter RNA transcripts; actives raise or lower the signal
Procedure, shortened: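 In this cis-factorial format, endogenous factor activity drives transfected reporters in HepG2; transcripts collected at 24 h are quantified by fluorescence after RT-PCR and capillary separation.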

[9] = ATG_E_Box_CIS: Attagene CIS-FACTORIAL HepG2 Assay for human Enhancer Box (E-box) (AID 2282936); conditions: HepG2 E-box cis-reporter transcription, actives raise or lower the signal
Procedure, shortened: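 Measured 24 h post-dosing in HepG2 cells transfected with multiple cis-regulated reporter units, signal being reporter mRNA induction detected by fluorescent RT-PCR with capillary electrophoresis; gain or loss fitted against DMSO.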

[10] = ATG_M_61_CIS: Attagene CIS-FACTORIAL HepG2 Assay for M61 Transcription Factor (Internal Marker) (AID 2282937); conditions: HepG2 Attagene CIS-FACTORIAL M61 internal marker reporter; actives raise or lower the signal
Procedure, shortened: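 Readout: fluorescent reporter mRNA fragments resolved by capillary electrophoresis after RT-PCR. Transiently transfected human HepG2 cells carried MRTU constructs reporting endogenous TF activity; 24 h chemical exposure; gain or loss of signal fitted relative to DMSO.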

[11] = ATG_EGR_CIS: Attagene CIS-FACTORIAL HepG2 Assay for human Early Growth Response 1 (EGR1) (AID 2282938); conditions: HepG2 Attagene CIS-FACTORIAL EGR reporter mRNA; actives raise or lower the signal
Procedure, shortened: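 Read-out: fluorescent reporter-mRNA fragments resolved by capillary electrophoresis after RT-PCR, 24 h post-dose in transiently transfected HepG2. Endogenous transcription-factor activity reported via cis-element-regulated reporter units; gain or loss fitted relative to DMSO.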

[12] = ATG_M_19_CIS: Attagene CIS-FACTORIAL HepG2 Assay for M19 Transcription Factor (Internal Marker) (AID 2282939); conditions: HepG2 Attagene CIS-FACTORIAL M19 internal marker reporter; actives raise or lower the signal
Procedure, shortened: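 Background-control endpoint from a multiplexed HepG2 reporter panel. Cells carrying cis-regulated reporter constructs are treated 24 h, then reporter transcripts are amplified, fluorescently labelled and sized by capillary electrophoresis. DMSO defines baseline.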

[13] = ATG_ERE_CIS: Attagene CIS-FACTORIAL HepG2 Assay for Estrogen Response Element (ERE) (AID 2282940); conditions: HepG2 ERE cis-reporter, Attagene RNA transcript; actives raise or lower the signal
Procedure, shortened: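 Cells used were human hepatoma HepG2, transfected with multiple reporter transcription units under cis-regulatory promoters. Reporter mRNA, read 24 h post-dosing via fluorescent RT-PCR products on capillary electrophoresis, was fitted bidirectionally relative to DMSO.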

[14] = ATG_Ets_CIS: Attagene CIS-FACTORIAL HepG2 Assay for human Erythroblast Transformation Specific (ETS) (AID 2282941); conditions: HepG2 ETS cis-reporter transcription, actives raise or lower the signal
Procedure, shortened: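 Cis-regulated reporter mRNA induction in HepG2 (transient transfection), 24 h exposure, RT-PCR plus capillary electrophoresis detection; DMSO serves as negative control and baseline.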

[15] = target: Hepatocyte nuclear factor 3-beta (Homo sapiens) (UniProt Q9Y261); test: ATG_FoxA2_CIS: Attagene CIS-FACTORIAL HepG2 Assay for human Forkhead box A2 (FOXA2) (AID 2282942); conditions: HepG2 cis-reporter transcription factor activity, 24 h; actives raise or lower the signal
Procedure, shortened: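 Readout: fluorescent reporter transcripts resolved by capillary electrophoresis after RT-PCR. Transiently transfected HepG2, 24 h compound exposure, endogenous TF activity at cis promoter elements. Gain or loss of signal fitted relative to DMSO.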

[16] = ATG_FoxO_CIS: Attagene CIS-FACTORIAL HepG2 Assay for human Forkhead box O (FoxO) (AID 2282943); conditions: HepG2 Attagene cis-reporter, FoxO element, mRNA; actives raise or lower the signal
Procedure, shortened: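 24 h chemical exposure, HepG2 with transient cis-MRTU transfection. RNA extraction, oligo(dT) RT, reporter-specific PCR, primer-extension labelling, HpaI digestion, CE fragment analysis; bidirectional fit, DMSO baseline.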

[17] = ATG_GATA_CIS: Attagene CIS-FACTORIAL HepG2 Assay for human GATA Binding Protein (AID 2282944); conditions: HepG2 GATA cis-element reporter, Attagene multiplex mRNA; actives raise or lower the signal
Procedure, shortened: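 Endogenous transcription factor activity was captured through cis-promoter-driven reporters in transfected HepG2 cells. After 24 h exposure, reporter transcripts were quantified by RT-PCR with fluorescent capillary electrophoresis, and responses fitted both directions against DMSO.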

[18] = target: Retinoic acid receptor alpha (Homo sapiens) (UniProt P10276); test: ATG_DR5_RAR_CIS: Attagene CIS-FACTORIAL HepG2 Assay for human Retinoic Acid Receptor Alpha (RARE), DR5 submotif (AID 2282934); conditions: HepG2 Attagene cis-factorial RARE DR5 reporter, mRNA; actives raise or lower the signal
Procedure, shortened: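 Transfected HepG2 reporter cells are exposed to chemicals for 24 h. Then RNA is extracted and the DR5 element reporter transcript is measured by RT-PCR and capillary electrophoresis, with bidirectional curve fitting relative to DMSO.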

Measured: AC50

Aryl hydrocarbon receptor (Homo sapiens), sequence (P35869 whole entry, looked up): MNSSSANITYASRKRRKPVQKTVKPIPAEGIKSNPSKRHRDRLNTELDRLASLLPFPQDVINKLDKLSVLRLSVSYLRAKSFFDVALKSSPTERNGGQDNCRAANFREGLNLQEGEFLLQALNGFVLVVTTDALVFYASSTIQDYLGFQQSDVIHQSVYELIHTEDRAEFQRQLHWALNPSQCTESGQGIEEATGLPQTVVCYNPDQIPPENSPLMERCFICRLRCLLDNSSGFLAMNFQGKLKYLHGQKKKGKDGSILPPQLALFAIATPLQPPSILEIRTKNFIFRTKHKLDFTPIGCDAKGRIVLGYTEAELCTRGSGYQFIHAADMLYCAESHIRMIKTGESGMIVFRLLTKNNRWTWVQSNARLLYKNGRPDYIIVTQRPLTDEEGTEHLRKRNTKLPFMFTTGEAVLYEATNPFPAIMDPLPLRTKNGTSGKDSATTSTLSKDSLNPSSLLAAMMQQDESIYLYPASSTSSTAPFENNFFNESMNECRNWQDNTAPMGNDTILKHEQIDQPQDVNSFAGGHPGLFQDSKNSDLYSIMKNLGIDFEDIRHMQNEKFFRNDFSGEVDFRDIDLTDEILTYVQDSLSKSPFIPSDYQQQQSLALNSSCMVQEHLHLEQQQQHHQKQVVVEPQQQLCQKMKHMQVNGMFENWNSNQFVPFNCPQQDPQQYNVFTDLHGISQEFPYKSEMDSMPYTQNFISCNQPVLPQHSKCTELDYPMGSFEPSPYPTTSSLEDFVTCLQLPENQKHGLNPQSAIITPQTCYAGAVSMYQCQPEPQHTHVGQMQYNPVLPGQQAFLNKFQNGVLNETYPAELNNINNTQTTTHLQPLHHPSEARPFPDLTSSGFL
Hepatocyte nuclear factor 3-beta (Homo sapiens), sequence (Q9Y261 whole entry, looked up): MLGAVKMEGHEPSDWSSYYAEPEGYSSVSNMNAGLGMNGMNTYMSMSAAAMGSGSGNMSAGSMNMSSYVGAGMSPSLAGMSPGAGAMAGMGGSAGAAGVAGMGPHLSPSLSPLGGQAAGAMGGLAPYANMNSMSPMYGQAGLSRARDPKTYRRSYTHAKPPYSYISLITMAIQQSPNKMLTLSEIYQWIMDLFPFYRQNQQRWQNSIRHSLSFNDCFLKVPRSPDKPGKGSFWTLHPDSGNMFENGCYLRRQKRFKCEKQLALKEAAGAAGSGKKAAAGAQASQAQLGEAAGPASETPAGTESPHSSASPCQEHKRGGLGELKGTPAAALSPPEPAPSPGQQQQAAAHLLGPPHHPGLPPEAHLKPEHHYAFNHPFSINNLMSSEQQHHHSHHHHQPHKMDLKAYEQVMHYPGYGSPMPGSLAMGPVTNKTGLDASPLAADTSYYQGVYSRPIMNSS
Transcription factor E2F1 (Homo sapiens), sequence (Q01094 whole entry, looked up): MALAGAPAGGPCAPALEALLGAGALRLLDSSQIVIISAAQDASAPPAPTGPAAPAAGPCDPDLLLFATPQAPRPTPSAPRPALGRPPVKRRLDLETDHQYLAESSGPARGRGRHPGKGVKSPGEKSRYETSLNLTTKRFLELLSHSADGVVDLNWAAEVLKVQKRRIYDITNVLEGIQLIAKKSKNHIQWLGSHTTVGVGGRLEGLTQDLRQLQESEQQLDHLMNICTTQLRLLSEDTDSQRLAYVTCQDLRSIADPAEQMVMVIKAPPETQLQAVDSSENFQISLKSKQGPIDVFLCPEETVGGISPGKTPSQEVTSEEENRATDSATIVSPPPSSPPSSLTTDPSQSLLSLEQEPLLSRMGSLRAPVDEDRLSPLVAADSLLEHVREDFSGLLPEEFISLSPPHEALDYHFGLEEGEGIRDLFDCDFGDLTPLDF
CCAAT/enhancer-binding protein beta (Homo sapiens), sequence (P17676 whole entry, looked up, the tested form may be a part): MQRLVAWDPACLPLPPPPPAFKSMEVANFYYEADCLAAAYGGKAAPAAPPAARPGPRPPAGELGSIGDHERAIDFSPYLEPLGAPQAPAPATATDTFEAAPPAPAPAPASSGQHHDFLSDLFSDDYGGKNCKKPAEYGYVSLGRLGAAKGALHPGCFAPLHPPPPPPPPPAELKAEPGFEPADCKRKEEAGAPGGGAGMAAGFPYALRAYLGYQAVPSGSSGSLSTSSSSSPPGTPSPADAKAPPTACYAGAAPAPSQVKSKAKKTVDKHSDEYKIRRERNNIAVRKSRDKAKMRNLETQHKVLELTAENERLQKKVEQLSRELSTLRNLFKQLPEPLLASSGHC
Retinoic acid receptor alpha (Homo sapiens), sequence (P10276 whole entry, looked up): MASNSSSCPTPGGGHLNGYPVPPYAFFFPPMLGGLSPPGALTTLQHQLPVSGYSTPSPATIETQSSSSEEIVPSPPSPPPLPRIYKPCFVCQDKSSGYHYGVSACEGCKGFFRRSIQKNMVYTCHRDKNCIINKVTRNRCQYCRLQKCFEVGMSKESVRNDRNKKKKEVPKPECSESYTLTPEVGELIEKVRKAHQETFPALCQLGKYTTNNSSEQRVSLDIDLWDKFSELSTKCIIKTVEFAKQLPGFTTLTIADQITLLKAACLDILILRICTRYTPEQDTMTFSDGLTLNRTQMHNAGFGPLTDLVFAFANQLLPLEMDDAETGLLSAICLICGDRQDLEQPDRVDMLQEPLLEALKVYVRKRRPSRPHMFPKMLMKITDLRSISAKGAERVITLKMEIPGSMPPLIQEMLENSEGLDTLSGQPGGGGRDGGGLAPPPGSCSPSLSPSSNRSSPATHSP

CC1=CC2C3C=CC(C3)C2C1C (stereo not given)
active: [2] 100 µM | [8] 29.9 µM
not listed: [18]
inactive: all other assays above

O=C(c1ccccc1)c1ccc(O)cc1O
active: [3] 123 µM | [13] 1.72 µM
not listed: [2] | [7]
inactive: all other assays above

COC(F)(C(F)F)C(F)(F)F (stereo not given)
not listed: [7]
inactive: all other assays above
